# Results: the supplement of paper PMC11219838
# System: Caenorhabditis elegans L1 (N2)
# Assay: survival and reproduction score of C. elegans L1 (0: 0-10 living worms, 1: 11-20, 2: 21-50, 3: >50, 4: overgrown) (score 0-4); higher = more worms, less nematicidal, active = 1 or less; extreme values may be limits of the assay
# Conditions: 60 µM; 6 days; temperature: 20 °C
# Experimental: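 DODA library (846 commercial 1,3,4- and 1,2,4-oxadiazole compounds plus commercial nematicide controls) screened at a single dose of 60 µM (0.6% DMSO) in 96-well plates, two biological replicates. Read-outs: C. elegans N2 L1 survival/reproduction score at day 6, 20 °C (0: 0-10 worms, 1: 11-20, 2: 21-50, 3: >50, 4: overgrown/starved). C. elegans daf-2 dauer, D. dipsaci and M. hapla J2 mobility at day 5, 20 °C, and P. penetrans mobility at day 5, 20 °C, each relative to DMSO controls. M. hapla egg hatching at day 12, 25 °C, relative to the mean of 8 DMSO wells on the same plate.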
row,SMILES,survival and reproduction score
1,CC(=O)Nc1cccc(-c2nnc(SCc3ccc(F)cc3)o2)c1,4 (inactive)
2,COc1nc(C)ccc1-c1noc(-c2ccccc2Br)n1,4 (inactive)
3,COc1ccc(-c2noc(COc3ccc(Cl)c(C)c3)n2)cc1,4 (inactive)
4,COc1cccc(NC(=O)c2ccccc2-c2nc(-c3ccccc3Cl)no2)c1,4 (inactive)
5,COc1ccc(-c2noc(COc3ccc(C4CCCCC4)cc3)n2)cc1,4 (inactive)
6,O=C(CSc1nnc(-c2ccc(Br)cc2)o1)Nc1ccc2ccccc2c1,4 (inactive)
7,CCOc1cc(-c2nc(-c3cccnc3)no2)cc(OCC)c1OCC,4 (inactive)
8,Fc1cccc(-c2nc(-c3ccccc3)no2)c1,0 (active)
9,CCOc1ccccc1-c1nnc(SCC(=O)N2CCC(C)CC2)o1,4 (inactive)
10,COc1ccccc1-c1nc(-c2ccc(Cl)cc2Cl)no1,4 (inactive)
11,Cc1ccc(-c2noc(COc3cc(C)cc(C)c3)n2)cc1,4 (inactive)
12,CCCOc1ccc(-c2ccc(-c3nc(-c4cccnc4)no3)cc2)cc1,4 (inactive)
13,Cn1c(SCc2ccc(Cl)cc2)nnc1-c1ccco1,4 (inactive)
14,COc1ccc(-c2noc(COc3ccc(Br)cc3)n2)cc1,2 (inactive)
15,N#Cc1ccc(CSc2nnc(-c3ccccc3)o2)cc1,4 (inactive)
16,COc1nc(-c2ccccc2)ccc1-c1noc(-c2ccccc2Cl)n1,4 (inactive)
17,COc1cccc(-c2noc(COc3ccc(Cl)cc3)n2)c1,4 (inactive)
18,COc1ccc(-c2noc(-c3ccc(Cl)cc3)n2)cc1,3 (inactive)
19,CN(C)c1ccc(-c2nnc(SCc3ccccc3)o2)cc1,4 (inactive)
20,Cc1ccc(-c2nc(C3CCCCC3)no2)cc1,0 (active)

row,SMILES,survival and reproduction score
1,CCOc1cc(-c2nc(-c3ccccc3OC)no2)cc(OCC)c1OCC,4 (inactive)
2,O=C(CSc1nnc(-c2ccco2)o1)Nc1ccccc1F,4 (inactive)
3,CCNC(=O)c1ccccc1-c1nc(-c2ccc(OC)cc2)no1,4 (inactive)
4,COc1cccc(-c2noc(COc3ccc(C)cc3C)n2)c1,4 (inactive)
5,CCOc1cc(-c2nc(-c3ccc(C)nc3OCC)no2)cc(OCC)c1OCC,4 (inactive)
6,COc1ccccc1-c1nc(-c2cccc(Br)c2)no1,4 (inactive)
7,COc1ccc(Cl)cc1-c1nc(-c2ccc3c(c2)OCO3)no1,4 (inactive)
8,Clc1ccccc1-c1noc(-c2ccccc2Cl)n1,2 (inactive)
9,Brc1ccc(CSc2nnc(-c3ccco3)o2)cc1,0 (active)
10,O=C(CSc1nnc(-c2ccncc2)o1)Nc1cc(Cl)cc(Cl)c1,4 (inactive)
11,O=C(CSc1nnc(-c2ccc(Cl)cc2Cl)o1)c1ccc2c(c1)OCCO2,4 (inactive)
12,O=C(c1ccccc1-c1nc(-c2ccc(Cl)cc2)no1)N1CCCCC1,4 (inactive)
13,Clc1ccccc1-c1noc(COc2ccc(Br)cc2)n1,4 (inactive)
14,CCc1cccc(C)c1NC(=O)CSc1nnc(-c2ccccc2)o1,4 (inactive)
15,Cc1ccccc1OCc1nc(-c2cccc(NC(=O)c3ccco3)c2)no1,4 (inactive)
16,CC(C)C(=O)Nc1ccccc1-c1nc(-c2ccccc2)no1,4 (inactive)
17,COc1ccccc1-c1noc(-c2ccccc2)n1,4 (inactive)
18,COc1cccc(-c2noc(-c3c(F)cccc3F)n2)c1,4 (inactive)
19,Cc1ccc(OC(C)c2nc(-c3ccncc3)no2)cc1C (stereo not given),4 (inactive)
20,FC(F)(F)c1cccc(-c2noc(-c3cccs3)n2)c1,0 (active)
